PubChem BioAssay (EPA / NIEHS)
Active and inactive are the calls of the source. Rule for the calls: active = hit-call score of the fitted dose curve at least 0.9, where 1 is the maximum; inactive = score below 0.9.

Experiments:
[1] = read-out: Thrombomodulin, THBD (gene 7056); experiment: BSK_CASM3C_Thrombomodulin: BioMAP Diversity Plus: CASM3C Assay for Thrombomodulin Biomarker Activity (AID 2283051); details: primary human coronary artery smooth muscle cells; actives raise or lower the signal;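 note: thrombomodulin protein level measured by ELISA 24 h after dosing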
[2] = read-out: Tissue Factor, F3 (gene 2152); experiment: BSK_CASM3C_TissueFactor: BioMAP Diversity Plus: CASM3C Assay for Tissue Factor Biomarker Activity (AID 2283052); details: primary human coronary artery smooth muscle cells; actives raise or lower the signal;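 note: cell surface tissue factor protein level read by ELISA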
[3] = read-out: Interferon-gamma inducible Protein 10 (IP10), CXCL10 (gene 3627); experiment: BSK_hDFCGF_IP10: BioMAP Diversity Plus: hDFCGF Assay for Interferon-gamma inducible Protein 10 (IP10) Biomarker Activity (AID 2283053); details: primary human foreskin fibroblasts; actives raise or lower the signal
How it was run: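 ELISA read-out of IP-10 (CXCL10) from primary human skin fibroblasts, 24 h after compound addition. Gain or loss of signal versus DMSO baseline, bidirectional curve fitting.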

[4] = read-out: Urokinase-type plasminogen activator receptor (uPAR), PLAUR (gene 5329); experiment: BSK_CASM3C_uPAR: BioMAP Diversity Plus: CASM3C Assay for Urokinase-type plasminogen activator receptor (uPAR) Biomarker Activity (AID 2283054); details: primary human coronary artery smooth muscle cells; actives raise or lower the signal;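 note: cell-surface uPAR protein level quantified by ELISA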
[5] = read-out: Vascular cell adhesion molecule 1 (VCAM1), VCAM1 (gene 7412); experiment: BSK_CASM3C_VCAM1: BioMAP Diversity Plus: CASM3C Assay for Vascular cell adhesion molecule 1 (VCAM1) Biomarker Activity (AID 2283055); details: primary human coronary artery smooth muscle cells; actives raise or lower the signal;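 note: VCAM-1 protein level quantified by ELISA on the cells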
[6] = read-out: Collagen III, COL3A1 (gene 1281); experiment: BSK_hDFCGF_CollagenIII: BioMAP Diversity Plus: hDFCGF Assay for Collagen III Biomarker Activity (AID 2283056); details: primary human foreskin fibroblasts; actives raise or lower the signal
How it was run: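 Cells: human foreskin fibroblasts, primary. Dosing followed by 24 h incubation, then ELISA for collagen III. Both increases and decreases scored relative to DMSO.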

[7] = read-out: Epidermal growth factor receptor (EGFR), EGFR (gene 1956); experiment: BSK_hDFCGF_EGFR: BioMAP Diversity Plus: hDFCGF Assay for Epidermal growth factor receptor (EGFR) Biomarker Activity (AID 2283057); details: primary human foreskin fibroblasts; actives raise or lower the signal
How it was run: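 ELISA readout of EGFR on human dermal fibroblasts (primary foreskin cells), 24 h post-dosing; bidirectional curve fit vs DMSO baseline, gain or loss of signal scored.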

[8] = read-out: Interleukin-8 (IL8), CXCL8 (gene 3576); experiment: BSK_hDFCGF_IL8: BioMAP Diversity Plus: hDFCGF Assay for Interleukin-8 (IL8) Biomarker Activity (AID 2283058); details: primary human foreskin fibroblasts; actives raise or lower the signal
How it was run: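 IL-8 levels from compound-treated primary human fibroblasts were read by ELISA at 24 h, with DMSO serving as baseline for bidirectional fitting.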

[9] = BSK_hDFCGF_Proliferation: Cell Proliferation Assessment in the BioMAP Diversity Plus: hDFCGF Assay (AID 2283059); details: primary human foreskin fibroblasts;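 note: curves fitted for both rise and fall of signal versus DMSO baseline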
How it was run: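 Total protein read at 560 nm after 0.1% SRB staining of TCA-fixed human skin fibroblasts, […]. Activity is fitted in both directions relative to DMSO as baseline.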

[10] = read-out: Macrophage colony-stimulating factor (MCSF), CSF1 (gene 1435); experiment: BSK_hDFCGF_MCSF: BioMAP Diversity Plus: hDFCGF Assay for Macrophage colony-stimulating factor (MCSF) Biomarker Activity (AID 2283060); details: primary human foreskin fibroblasts; actives raise or lower the signal
How it was run: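 M-CSF levels, determined by ELISA, are taken at 24 h after dosing human skin fibroblasts. Responses in either direction are fitted with DMSO serving as the baseline.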

[11] = BSK_hDFCGF_SRB: Viability Assessment in the BioMAP Diversity Plus: hDFCGF Assay (AID 2283061); details: primary human foreskin fibroblasts;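 note: cells exposed to compound for 24 h before the read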
How it was run: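 Cells were dosed with test chemical, cultured 24 h, fixed with 10% TCA, then stained with 0.1% SRB and read at 560 nm. The fibroblasts were human foreskin primary cells, and DMSO served as baseline.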

[12] = read-out: TIMP metallopeptidase inhibitor 1 (TIMP1), TIMP1 (gene 7076); experiment: BSK_hDFCGF_TIMP1: BioMAP Diversity Plus: hDFCGF Assay for TIMP metallopeptidase inhibitor 1 (TIMP1) Biomarker Activity (AID 2283062); details: primary human foreskin fibroblasts; actives raise or lower the signal
How it was run: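 Fibroblasts from human foreskin are treated with test chemical and harvested at 24 h. TIMP-1 is quantified by ELISA, and gain or loss of signal is scored against DMSO.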

[13] = read-out: Monokine induced gamma interferon (MIG), CXCL9 (gene 4283); experiment: BSK_hDFCGF_MIG: BioMAP Diversity Plus: hDFCGF Assay for Monokine induced gamma interferon (MIG) Biomarker Activity (AID 2283063); details: primary human foreskin fibroblasts; actives raise or lower the signal
How it was run: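 MIG signal, determined by ELISA, reflects 24 h chemical exposure of human skin primary fibroblasts. DMSO serves as negative control and baseline.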

[14] = read-out: Matrix Metallopeptidase 1 (MMP1), MMP1 (gene 4312); experiment: BSK_hDFCGF_MMP1: BioMAP Diversity Plus: hDFCGF Assay for Matrix Metallopeptidase 1 (MMP1) Biomarker Activity (AID 2283064); details: primary human foreskin fibroblasts; actives raise or lower the signal
How it was run: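 ELISA read-out of MMP1 from human foreskin fibroblasts (primary skin cells), 24 h post-dose. Gain or loss of signal was fitted bidirectionally versus DMSO negative control; cytotoxicity was checked by SRB in parallel cultures.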

[15] = read-out: Vascular cell adhesion molecule 1 (VCAM1), VCAM1 (gene 7412); experiment: BSK_hDFCGF_VCAM1: BioMAP Diversity Plus: hDFCGF Assay for Vascular cell adhesion molecule 1 (VCAM1) Biomarker Activity (AID 2283065); details: primary human foreskin fibroblasts; actives raise or lower the signal;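 for AC50: VCAM-1 protein level quantified by ELISA after 24 h chemical exposure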
How it was run: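 Cells are dosed, cultured for 24 h, then VCAM-1 is quantified by ELISA; signal increases and decreases are both fitted relative to DMSO.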

[16] = read-out: Plasminogen activator inhibitor-1 (PAI1), SERPINE1 (gene 5054); experiment: BSK_hDFCGF_PAI1: BioMAP Diversity Plus: hDFCGF Assay for Plasminogen activator inhibitor-1 (PAI1) Biomarker Activity (AID 2283066); details: primary human foreskin fibroblasts; actives raise or lower the signal
How it was run: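 ELISA readout of PAI-1 from primary human skin fibroblast cultures, 24 h after compound addition. Gain or loss of signal was fitted bidirectionally against DMSO baseline.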

[17] = read-out: Intercellular Adhesion Molecule 1 (ICAM1), ICAM1 (gene 3383); experiment: BSK_KF3CT_ICAM1: BioMAP Diversity Plus: KF3CT Assay for Intercellular Adhesion Molecule 1 (ICAM1) Biomarker Activity (AID 2283067); details: primary human keratinocytes with fibroblasts; actives raise or lower the signal
How it was run: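 Dose the keratinocyte/fibroblast co-culture, wait 24 h, measure ICAM-1 by ELISA, then fit increases or decreases against DMSO. Cytotoxicity is checked in parallel cultures by SRB total-protein staining.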

[18] = read-out: Interferon-gamma inducible Protein 10 (IP10), CXCL10 (gene 3627); experiment: BSK_KF3CT_IP10: BioMAP Diversity Plus: KF3CT Assay for Interferon-gamma inducible Protein 10 (IP10) Biomarker Activity (AID 2283068); details: primary human keratinocytes with fibroblasts; actives raise or lower the signal
How it was run: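 Human keratinocyte plus foreskin fibroblast primary co-culture exposed to test chemical for 24 h; IP-10 measured by ELISA. Concentration-response fitted bidirectionally against DMSO control as baseline.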

[19] = read-out: Interleukin-1 alpha (IL1a), IL1A (gene 3552); experiment: BSK_KF3CT_IL1a: BioMAP Diversity Plus: KF3CT Assay for Interleukin-1 alpha (IL1a) Biomarker Activity (AID 2283070); details: primary human keratinocytes with fibroblasts; actives raise or lower the signal
How it was run: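 Primary skin co-culture (keratinocytes, foreskin fibroblasts), 24 h exposure; ELISA for IL-1a; bidirectional curve fit vs DMSO.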

[20] = BSK_KF3CT_SRB: Viability Assessment in the BioMAP Diversity Plus: KF3CT Assay (AID 2283069); details: primary human keratinocytes with fibroblasts;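 note: total protein by sulforhodamine B staining as a cytotoxicity measure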
How it was run: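 SRB read-out at 560 nm (0.1% stain, TCA-fixed cells) gauges overt cytotoxicity in a human skin keratinocyte–fibroblast co-culture 24 h post-dosing. Signal change was fitted bidirectionally relative to DMSO control.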

Measured: AC50

C[Si](Cn1cncn1)(c1ccc(F)cc1)c1ccc(F)cc1
active: [1] 7.8 µM
not listed: [20]
inactive: all other assays above

CCCOCC(=Nc1ccc(Cl)cc1C(F)(F)F)n1ccnc1
active: [1] 20.9 µM | [3] 31.1 µM | [5] 20 µM | [6] 29.4 µM | [7] 33.8 µM | [8] 38.3 µM | [9] 21.2 µM | [10] 24.3 µM | [11] 30.4 µM | [12] 32 µM | [14] 33.2 µM | [15] 27.9 µM | [16] 26.3 µM | [17] 29.7 µM | [18] 29.1 µM | [20] 32.7 µM | [19] 36.4 µM
inactive: [2] | [4]

CCOP(=O)(NC(C)C)Oc1ccc(SC)c(C)c1 (centres undefined)
not listed: [20]
inactive: all other assays above

C#CC(C)(C)NC(=O)c1cc(Cl)cc(Cl)c1
active: [3] 4.25 µM | [6] 2.72 µM
not listed: [20]
inactive: all other assays above

COP(=O)(OC)C(O)C(Cl)(Cl)Cl (centres undefined)
not listed: [8]
inactive: all other assays above

COc1cc(OC)nc(Sc2cccc(Cl)c2C(=O)O)n1
not listed: [20]
inactive: all other assays above

CC(C)N(C(=O)SCC(Cl)=C(Cl)Cl)C(C)C
active: [1] 20 µM | [3] 34 µM | [6] 30.5 µM | [7] 28.4 µM | [8] 33.6 µM | [9] 36.6 µM | [10] 32 µM | [11] 33.8 µM | [12] 34.4 µM | [13] 33.8 µM | [14] 31.4 µM | [15] 34.8 µM | [16] 34.4 µM | [17] 29.8 µM | [18] 36.3 µM | [19] 30.5 µM
inactive: [2] | [4] | [5]

CC(=NC#N)N(C)Cc1ccc(Cl)nc1
not listed: [20]
inactive: all other assays above

CC1=NNC(=O)N(/N=C/c2cccnc2)C1
not listed: [20]
inactive: all other assays above

COP(=O)(OC)OC(Br)C(Cl)(Cl)Br (centres undefined)
inactive: [1] | [2] | [7]
active: [3] 13.9 µM | [4] 32 µM | [5] 18.5 µM | [6] 31.5 µM | [8] 37.8 µM | [9] 2.6 µM | [10] 16.4 µM | [11] 20 µM | [12] 15.7 µM | [13] 17.5 µM | [14] 32.7 µM | [15] 13.4 µM | [16] 30.1 µM | [17] 31.1 µM | [18] 30 µM | [19] 27.1 µM

CC(Oc1cccc(Cl)c1)C(=O)O (centres undefined)
active: [19] 1.15 µM
not listed: [20]
inactive: all other assays above
